Vaccinia Venus: qHTS for Stage-Specific Inhibitors of Vaccinia Orthopoxvirus: Venus Reporter Primary qHTS; Vaccinia virus Venus reporter expression, fluorescence; Potency, µM (doses to about 36.5 µM), usual class: inhibitors; 330,000 tested, 0.46% active; calls by dose curve; tested in A549 cells; also: nearly all actives have a fitted effect of over 30% in size
Marburg entry inh: qHTS for inhibitors of binding or entry into cells for Marburg Virus; Marburg virus pseudotyped entry inhibition, cell reporter; Potency, µM (top dose mostly 37.8 µM), actives largely listed as inhibitors; 300,000 tested, 1.8% active; AID 540276, 2011; calls by dose curve; tested in HEK293 cells
HCMV inh: qHTS Assay for inhibitors of the human cytomegalovirus (HCMV); activity change, negative = inhibition, % at 57.5 µM; HFF cells, HCMV-luciferase reporter, 72 h; hits give low values; AID 1259415, 2018; 410,000 tested, 4.5% active; in the data active = activity change below about -60%; inconclusive = no clear call, values can overlap the other calls; inactive = above about -39%
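Two-dose cell screen: HFF monolayers treated with compounds and infected with luciferase-expressing HCMV at 1 PFU/cell, 72 h at 37C, then lysed for luciferase measurement.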
FMDV inh: High Throughput Screening for Foot and Mouth Disease Virus Antivirals; FMDV antiviral cell-based qHTS; 410,000 tested, 1.2% active; AID 1159524, 2015; Potency, µM (top dose mostly 57.9 µM), most hits filed as inhibitors; calls by dose curve; tested in HEK293T cells; also: read-out not given here; nearly all actives have a fitted effect of over 45% in size
Lassa entry inh: qHTS for Inhibitors of binding or entry into cells for Lassa Virus; Lassa virus pseudotype entry inhibition, cell reporter; Potency, µM (titrated, usually from 37.9 µM), actives largely listed as inhibitors; 300,000 tested, 1.2% active; calls by dose curve; tested in HEK293 cells; also: nearly all actives have a fitted effect of over 50% in size
VACV mCherry inh: qHTS for Stage-Specific Inhibitors of Vaccinia Orthopoxvirus: mCherry Reporter Primary qHTS; 310,000 tested, 0.63% active; Potency, µM (doses to about 36.5 µM), hits mostly inhibitors; Vaccinia virus mCherry reporter infection, fluorescence; calls by dose curve; tested in A549 cells; also: nearly all actives have a fitted effect of over 35% in size
Large screens that a line does not name were inactive. Rows were chosen to be rich in hits. Some 6.5% of all compounds tested hit in one or more screens of this group.

NC1=NC(c2ccc(Br)cc2)n2c(nc3ccccc32)N1 (stereo not drawn)	HCMV inh inconclusive
CN1CCN(c2nccc3[nH]c(-c4ccccc4Cl)nc23)CC1	none (no result: Vaccinia Venus, Marburg entry inh, FMDV inh, Lassa entry inh, VACV mCherry inh)
CCOc1ccccc1CN1CCCC(c2nc(C)ncc2-c2ccc(F)cc2)C1 (stereo not drawn)	none (no result: Marburg entry inh, HCMV inh, Lassa entry inh)
CCOc1ccc(NCc2cccn2-c2nnc(N3CCC(C(=O)NCC(C)c4ccccc4)CC3)s2)cc1 (stereo not drawn)	Vaccinia Venus inconclusive, Marburg entry inh inconclusive, HCMV inh -80, FMDV inh inconclusive, VACV mCherry inh inconclusive (no result: Lassa entry inh)
O=C1NN(c2ccccc2)C(=O)C1=Cc1ccccc1O	none (no result: Marburg entry inh, Lassa entry inh)
COc1ccc(CCn2c(C)cc(C(=O)CSc3nc(N)cc(=O)[nH]3)c2C)cc1	Vaccinia Venus inconclusive, Marburg entry inh inconclusive, HCMV inh -95, FMDV inh 18µM, Lassa entry inh inconclusive
Cc1nc2scc(-c3ccc(C(C)(C)C)cc3)c2c(=O)n1N	Marburg entry inh inconclusive, HCMV inh -78
Cc1cnc(SCCN2CCOCC2)nc1C1CCCN(C(=O)c2cccc3c(C)c(C)[nH]c23)C1 (stereo not drawn)	none (no result: Marburg entry inh, HCMV inh, Lassa entry inh)
Cc1ccccc1C(=O)NCc1ccc2c(c1)CCN2C(=O)c1ccc(F)cc1	Lassa entry inh inconclusive (no result: Marburg entry inh)
O=C(c1cnc(N2CCCCC2)c2ccccc12)N1CCN(c2ccc(F)cc2)CC1	none (no result: Marburg entry inh)
C(=NCc1ccccc1)N1c2ccccc2-n2cccc2C1CCc1ccccc1 (stereo not drawn)	none (no result: Vaccinia Venus, Marburg entry inh, FMDV inh, Lassa entry inh, VACV mCherry inh)
Cc1ccc2c(=O)cc(C(=O)Nc3ccc(S(=O)(=O)N4CCCCCC4)cc3)oc2c1C	none
O=C(Nc1ccc(S(=O)(=O)N(Cc2ccccc2)c2ccccc2)cc1)c1ccc([N+](=O)[O-])cc1	FMDV inh inconclusive, VACV mCherry inh inconclusive
COc1ccc(C2NCCc3c2[nH]c2ccccc32)cc1COc1ccc(F)cc1 (stereo not drawn)	Marburg entry inh inconclusive, HCMV inh -98, FMDV inh inconclusive, Lassa entry inh 23µM (no result: Vaccinia Venus, VACV mCherry inh)
CCCc1cc(=O)[nH]c(SCC(=O)c2cc(C)n(CCOC)c2C)n1	none (no result: Vaccinia Venus, VACV mCherry inh)
CCOC(=O)c1c(C)[nH]c(C(=O)N/N=C/c2ccc(OC)c(OC)c2)c1C	none (no result: Vaccinia Venus, Marburg entry inh, Lassa entry inh, VACV mCherry inh)
Cc1cccc(NC(=O)Cc2nc(-c3c[nH]c(C(=O)N4CCCC4)c3)cs2)c1	Marburg entry inh inconclusive, FMDV inh 35µM, Lassa entry inh inconclusive
CCOc1cc(NC(=O)c2ccccn2)c(OCC)cc1NC(=O)c1ccccc1	HCMV inh -64, Lassa entry inh inconclusive
OC1CCC(Nc2nccc3[nH]c(-c4cccc(C(F)(F)F)c4)nc23)CC1 (stereo not drawn)	none (no result: Vaccinia Venus, Marburg entry inh, FMDV inh, Lassa entry inh, VACV mCherry inh)
COc1ccc(CCNC(=O)C(C)n2nc(C)c3sc4ccccc4c3c2=O)c(OC)c1 (stereo not drawn)	Marburg entry inh inconclusive
O=c1[nH]c(CSc2nc3ccccc3[nH]2)nc2c1cnn2-c1ccccc1	Marburg entry inh inconclusive, HCMV inh -86, FMDV inh 22µM, Lassa entry inh inconclusive, VACV mCherry inh inconclusive
CCCCc1c(Cc2cccc(F)c2)ncn1CCc1ccccc1OC	HCMV inh -65.9, FMDV inh 31.6µM (no result: Marburg entry inh, Lassa entry inh)
COc1cc(/C=N/NC(=O)c2cccc([N+](=O)[O-])c2)ccc1O	none (no result: Vaccinia Venus, Marburg entry inh, Lassa entry inh, VACV mCherry inh)
CN(c1ccccc1)S(=O)(=O)c1cccc(NC(=O)CCNC(=O)c2ccc([N+](=O)[O-])cc2)c1	FMDV inh 40µM, Lassa entry inh inconclusive
CCc1ccc(NC(=O)CCCOc2cc(=O)n(C)c3ccccc23)cc1	HCMV inh -97.8, VACV mCherry inh inconclusive (no result: Marburg entry inh, Lassa entry inh)
CC(C)NC(=S)NC(=O)c1ccc(-c2ccccc2)cc1	Marburg entry inh inconclusive, HCMV inh -81
COc1ccc(/C(O)=C2\C(=O)C(=O)N(c3cc(C)on3)[C@H]2c2ccccc2OC)cc1C	none (no result: Vaccinia Venus, HCMV inh, FMDV inh, Lassa entry inh, VACV mCherry inh)
O=C(Cc1sc(-c2ccccc2Cl)nc1-c1ccccc1)Nc1ccc(F)cc1	Marburg entry inh inconclusive, HCMV inh -60.2 (no result: VACV mCherry inh)
Cc1ccc(Oc2nc3c(c(=O)n(Cc4ccccc4)c(=O)n3C)n2C)cc1C	Marburg entry inh inconclusive, FMDV inh 14µM, Lassa entry inh inconclusive
CCCN(CC(=O)Nc1ccccc1C)C(=O)/C=C/c1ccc(S(=O)(=O)N2CCCCCC2)cc1	Marburg entry inh 11µM
C/C(=N\NC(=S)Nc1cc(S(=O)(=O)N2CCOCC2)ccc1Cl)c1ccc(N2CCOCC2)cc1	none (no result: Marburg entry inh, Lassa entry inh)
CCc1ccc(S(=O)(=O)NCc2nc(N3CCCC3)c3cccc(C)c3n2)cc1	none (no result: Marburg entry inh, HCMV inh, Lassa entry inh)
Cc1sc2ncnc(NCC3COc4ccccc4O3)c2c1C (stereo not drawn)	HCMV inh -79, FMDV inh inconclusive
CC(C)c1ccc(CN2CCC3(CCC(CNC(=O)c4ccn(C)n4)O3)CC2)cc1 (stereo not drawn)	none (no result: Marburg entry inh, HCMV inh, Lassa entry inh)
CCCCCCCC(=O)N[C@H]1CC[C@@]23CCCN2C(=O)CCC[C@H]3[C@H]1Cc1ccccc1	none (no result: Vaccinia Venus, Marburg entry inh, FMDV inh, Lassa entry inh, VACV mCherry inh)

Screening results: PubChem, National Center for Advancing Translational Sciences (NCATS)
